Data on 40 compounds can be found in PubChem BioAssay (NCI).

The structures appear in SMILES notation. This is part of a sample that, as a whole, favours compounds with a hit. Of some 83,000 tested, about 20% had one in any assay.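 48-hour exposure, single concentration, 96-well plates; percent growth endpoint where 0 means no net growth. Active: below 10.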 Active and inactive are the calls of the source.

For this experiment, the system named is IGROV1 ovarian. In words: NCI-60 one-dose screen, 48 h (100 = growth as untreated, 0 = no growth, -100 = all killed). The settings on record: 10 µM unless noted. Here is the method: Growth inhibition of the IGROV1 human tumor cell line is measured as a screen for anti-cancer activity. Cells are grown in 96 well plates and exposed to the test compound for 48 hours. Compounds are tested at a single concentration, which is 10^-5 M for most compounds. The reported endpoint is percent growth (GI% or GIPRCNT), where numbers from 0 - 100% represent growth inhibition, and numbers from -100% - 0 represent cell death. For example, a value of 40 represents 60% growth inhibition. A value of 0 means no net growth occurred over the course of the experiment. A value of -40 indicates 40% of cells at the beginning of the experiment died by the end of the experiment. A value of -100 means all cells are dead at the end of the experiment.
NCI-60 Human Tumor Cell Lines Screen was performed using the standard one-dose NCI protocol, which is described in more detail at https://dtp.cancer.gov/discovery_development/nci-60/default.htm.
Compounds with GIPRCNT values below 10 were considered active. Activity score was based on GIPRCNT using the following formula: […]
Score is 0 for GIPRCNT values of 100 or above, 50 for GIPRCNT values of 0, and 100 for GIPRCNT values of -100.
For the compound `C=C1C(=O)O[C@H]2[C@H]1CC/C(COC(=O)c1cc3ccccc3s1)=C\CC[C@@]1(C)O[C@@H]21`, the growth is -66% (active).
Turning to `COC1=CC(c2ccc[nH]2)=N/C1=C\c1[nH]c(C)c(C)c1CCC(=O)OCc1ccccc1`, the growth is 0.242% (active).
Then `COc1ccc(-c2cc(-c3cccnc3)nc3sc4c(=O)[nH]c(-c5ccc(Cl)cc5)nc4c23)cc1OC`, with 90.3% (inactive); and `Cn1ccc(=O)c(C(=O)Nc2nsc3ccc([N+](=O)[O-])cc23)c1`, with 27.3% (inactive).
As to `CCOC(=O)NC(C)C`, the growth was 91.2% (inactive).
`COc1ccc(-c2nc3c(ncc4ccc(=O)[nH]c43)s2)cc1`: the growth is 67.5% (inactive).
Then `CSc1nc(N)c(NS(=O)(=O)c2ccc(C(C)=O)cc2)c(=O)[nH]1`, with 106% (inactive).
Consider `O=C(CN1CCCCC1)Nc1nc(-c2cc3ccccc3oc2=O)cs1`, for which the growth is 92.9% (inactive).
For `COc1ccc(Nc2nnc(-c3ccc(OC)c(OC)c3)o2)cc1`, the growth was 78.7% (inactive).
In the case of `COc1ccc2c(c1)c(-c1nc(-c3c[nH]c4ccncc34)cs1)cn2C`, the growth is -83.8% (active).
`O=C1/C(=C/c2ccc([N+](=O)[O-])cc2)COc2ccc(O)cc21`: the growth was 73.4% (inactive).
Regarding `O=C(Nc1cccc2ccccc12)NC1CC1`, the growth was 122% (inactive).
As to `COc1ccccc1N1CCCCC1`, the growth was 101% (inactive).
Take `Cc1ccc(/C=C2\COc3ccc(O)cc3C2=O)cc1`: the growth was 95.1% (inactive).
For `COc1cc(-c2cncn2-c2ccc(-c3nc4ccc(F)cc4s3)cc2)ccc1F`, the growth was 52.8% (inactive).
As for `CC1CN(S(=O)(=O)c2oc(-c3ccc(Cl)cc3)nc2C#N)CC(C)O1` (stereo not given), the growth was 80.5% (inactive).
For `COc1ccc(-c2ccc(-c3ccc(C(=N)N)cc3)s2)cc1Cl`, the growth was -87.5% (active).
Consider `Cc1ccccc1/C=C/C(=O)c1cccc(OCCCCOc2cccc(C(=O)/C=C/c3ccccc3C)c2)c1`, for which the growth was 96.6% (inactive).
Take `Fc1ccc(CNc2c3ccccc3nc3ccccc23)c(F)c1`: the growth is 35.7% (inactive).
`CCOC(=O)C/C(=N\Nc1cc(=O)[nH]c2ccc(Br)cc12)C(=O)OCC`: the growth is 82.6% (inactive).
`O=S(=O)(Nc1cc(F)cc(Cl)c1)c1ccc(-c2cnc(C3CC3)o2)cc1`: the growth was 30% (inactive).
For `O=C(OC(CO)C(=O)NC12CC3CC(CC(C3)C1)C2)c1ccc(Cl)cc1` (stereo not given), the growth was 109% (inactive).
Then `O=C(O)c1cn(C2CC2)c2cc(N3CCN(Cc4ccc5ccccc5c4O)CC3)c(F)cc2c1=O`, with 33.3% (inactive).
`CC(=O)N1N=C(c2ccc(Nc3nc(Nc4ccccc4)nc(Nc4ccccc4)n3)cc2)CC1c1cccc([N+](=O)[O-])c1` (stereo not given): the growth was 79.4% (inactive).
For `Cc1ccc2c(n1)C(=O)C(Br)=C(CC(C)C)C2=O`, the growth was 81.5% (inactive).
Regarding `N#Cc1ccc2c(c1)C(=O)c1c-2n(CCCN)c(=O)c2cc([N+](=O)[O-])ccc12`, the growth was -95.6% (active).
For the compound `CCCc1c(OC(=O)c2ccccc2)nc2[nH]c(=O)sc2c1C`, the growth was 101% (inactive).
Consider `CC(=O)O[C@H]1CC2CCC3C(CC[C@@]4(C)C3C[C@H]([N+]3(C)CCCCC3)[C@@H]4OC(C)=O)[C@@]2(C)C[C@@H]1N1CCCCC1` (stereo not given in full), for which the growth is 111% (inactive).
Consider `CN1CCc2nc3sc(C(N)=O)c(N)c3c(-c3cccs3)c2C1`, for which the growth was 26.2% (inactive).
Turning to `O=C1NC(=O)C(Cc2ccc(OCc3ccc(-c4ccc(Cl)cc4Cl)cc3)cc2)S1` (stereo not given), the growth is 52.2% (inactive).
As for `COc1ccc(C2CC(c3ccc(Nc4nc(Nc5ccccc5)nc(Nc5ccccc5)n4)cc3)=NN2C(C)=O)cc1` (stereo not given), the growth is 118% (inactive).
With `CCCCn1c(=O)[nH]c(N)c([C@@H]2c3c([nH]c(=O)n(CCCC)c3=O)Oc3ccc4ccccc4c32)c1=O`, the growth is 1.79% (active).
Turning to `Nc1ncnc2c1C(c1ccccc1)c1ccc3ccccc3c1O2` (stereo not given), the growth was 77.8% (inactive).
On to `Cc1ccc(Nc2cc(N)nc(N)n2)cc1Cl`, for which the growth is 91% (inactive).
As for `O=C1C(Cl)=C(NCCCCCCNC2=C(Cl)C(=O)c3ccccc3C2=O)C(=O)c2ccccc21`, the growth is 38.2% (inactive).
Then `COc1ccc(/C=C(\C#N)n2nnc3ccc(Cl)cc32)cc1`, with 59.5% (inactive); and `COc1ccc(Cc2cnc(NC(=O)c3cc(C)oc3C)s2)cc1`, with 44.6% (inactive); and `COc1ccc(-c2ccc(=O)oc2-c2cc(OC)c(OC)c(OC)c2)cc1O`, with 3.86% (active).
For `C=CCN=c1sc2c(n1NC(=O)c1cc3ccc1CCc1ccc(cc1)CC3)C(=O)c1ccccc1C2=O`, the growth is -20.5% (active).
On to `Cn1cc(-c2nonc2-c2cn(C)c3ccccc23)c2ccccc21`, for which the growth is 45.9% (inactive).
